The results in this text go back to PubChem BioAssay (Tox21).

Values joined by “and” are separate entries in the source; they are usually repeats but may differ in a detail not shown here. Identical values can stand only once. Inconclusive results are not listed. The source holds several records for some structures; these can differ, active in one and inactive in another. Active and inactive are the calls of the source. Unless noted, the call rests on the fitted dose curve; in most records, active means well fitted curve in the direction sought with a large enough effect in the repeat runs; inconclusive means weak or mixed curves; inactive means no such curve, though single readings can be large; an effect the other way counts as inactive or inconclusive.

The target in assay [1] is Luciferin 4-monooxygenase (Photinus pyralis) (UniProt P08659). In words: qHTS assay to identify small molecule inhibitors of firefly luciferase (AID 1224835). Further: nearly all actives have a fitted effect of over 25% in size. Further: potency means the concentration at half of the fitted maximal effect. Put shortly: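 Biochemical qHTS: compounds run as interplate titrations against purified firefly enzyme, with D-luciferin and ATP each at its KM concentration. Light output recorded by CCD imaging.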
A general note: qHTS replaces the single test concentration by a dilution series.

A short description of assay [2]: qHTS assay to identify small molecule agonists of the constitutive androstane receptor (CAR) signaling pathway - cell viability counter screen (AID 1224836). Further: nearly all actives have a fitted effect of over 45% in size. Further: potency means the concentration at half of the fitted maximal effect. Put shortly:
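Counter screen multiplexed with the CAR reporter readout: HepG2 cells co-transfected with hCAR and the CYP2B6-2.2kb construct receive a 15-concentration compound series and 0.75 uM PK11195 (final), then CellTiter-Fluor fluorescence is read after 23 h.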

The nature of assay [3]: qHTS assay to identify small molecule antagonists of the constitutive androstane receptor (CAR) signaling pathway - cell viability counter screen (AID 1224837). Further: nearly all actives have a fitted effect of over 45% in size. Further: potency means the concentration at half of the fitted maximal effect. The method in brief: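 To flag cytotoxic false antagonists, HepG2 hCAR/CYP2B6-2.2kb cells were treated 23 hr with 15-concentration compound series and 50 nM CITCO at 37 C/5% CO2; CellTiter-Fluor fluorescence was the measured end point.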

The target of assay [4] is Nuclear receptor subfamily 1 group I member 3 (Homo sapiens) (UniProt Q14994). In words: qHTS assay to identify small molecule antagonists of the constitutive androstane receptor (CAR) signaling pathway (AID 1224838).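 Further: HepG2 cells stably expressing hCAR with CYP2B6 luciferase reporter stimulated by CITCO; nearly all actives have a fitted effect of over 40% in size.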 Further: potency means the concentration at half of the fitted maximal effect. The method in brief:
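Human hepatoma HepG2 cells expressing hCAR and a CYP2B6 promoter (2.2 kb) luciferase construct; compound titration (15 points) with 50 nM CITCO final, 24 h at 37 C/5% CO2; luminescence via ONE-Glo after 30 min at room temperature.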

For assay [5] the target is unchanged. In words: qHTS assay to identify small molecule agonists of the constitutive androstane receptor (CAR) signaling pathway (AID 1224839). Further: nearly all actives have a fitted effect of over 15% in size. Further: potency means the concentration at half of the fitted maximal effect. On activation: on the % scale 0 is the no-effect control and ±100 the full control effect. Put shortly: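 A 15-concentration quantitative screen uses HepG2 cells co-transfected stably with human CAR and CYP2B6-2.2kb reporter. Treatment lasts 24 h with 0.75 uM PK11195 final present; ONE-Glo luminescence is the signal.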

Assay [6] in a line: qHTS assay to identify small molecule antagonists of the estrogen related receptor signaling pathway with the pleiotropic PPARgamma coactivator (PGC) from Tox21 10K library - cell viability counter screen (AID 1224840; active means well fitted cell-killing curve with a large enough effect in the repeat runs, not every such curve was filed as active; further: nearly all actives have a fitted effect of over 40% in size; further: potency means the concentration at half of the fitted maximal effect). Put shortly:
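Seeded PGC/ERR cells (2,000/well, 6 h, 37 C/5% CO2) get compound by pin tool; 17.5 h incubation at 37 C; CellTiter-Fluor added, 30 min, fluorescence measured.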

In assay [7] the target is Thyrotropin receptor (Homo sapiens) (UniProt P16473). The assay can be described thus: qHTS assay to identify small molecule agonists of the thyroid stimulating hormone receptor (TSHR) signaling pathway (AID 1224843; calls by dose curve; further: on the % scale 0 is the no-effect control and ±100 the full control effect; nearly all actives have a fitted effect of over 45% in size). Put shortly:
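HEK293/TSHR, 800 cells/well; cpd 30 min RT; add cAMP-d2 + anti-cAMP-cryptate, 1 h RT; fluorescence read on plate reader. 15-pt titration, n=3.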

Assay [8] is described as follows: qHTS assay to identify small molecule agonists of the hypoxia (HIF-1) signaling pathway - cell viability counter screen (AID 1224844; calls by dose curve; further: nearly all actives have a fitted effect of over 50% in size; further: potency means the concentration at half of the fitted maximal effect). The method in brief:
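HRE-bla ME-180; 0.5% dFBS; cpd 17 h, 37C, 5% CO2; CellTiter-Glo lum., 30 min RT, post-FRET read, same wells.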

The nature of assay [9]: qHTS assay to identify small molecule agonists of the hypoxia (HIF-1) signaling pathway (AID 1224846; active means well fitted activation curve with a large enough effect in the signal ratio in the repeat runs, not every such curve was filed as active; the % refers to the signal ratio; further: on the % scale 0 is the no-effect control and ±100 the full control effect). The method in brief:
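Reporter induction in HRE-bla ME-180 cells is taken as agonism: cells sit 5 hrs after plating, receive compounds or DMSO only, incubate 17 hrs at 37C under 5% CO2, and are loaded with CCF4-AM for beta-lactamase FRET measurement.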

The nature of assay [10]: qHTS assay to identify small molecule agonists of H2AX - cell viability counter screen (AID 1224847; calls by dose curve; further: nearly all actives have a fitted effect of over 30% in size; further: potency means the concentration at half of the fitted maximal effect). The method in brief: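 We seed wild-type CHO-K1 cells overnight, treat them for 3 hr at 37C with compounds in 15-concentration series, and quantify remaining viability by CellTiter-Glo luminescence.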
The nature of assay [11]: qHTS RealTime-Glo MT Cell Viability Assay in HepG2 cells - 24 hour (AID 1224867). Further: nearly all actives have a fitted effect of over 50% in size. Further: potency means the concentration at half of the fitted maximal effect. The method in brief:
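qHTS, HepG2, 600 cells/well, RealTime-Glo (NanoLuc + prosubstrate) added with cells; 5 h preincubation; DMSO compound addition; 37 C; luminescence at 0/8/16/24/32/40 h.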

Assay [12] is described as follows: qHTS RealTime-Glo MT Cell Viability Assay in HEK293 cells - 32 hour (AID 1224868). Further: nearly all actives have a fitted effect of over 50% in size. Further: potency means the concentration at half of the fitted maximal effect. Put shortly: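 Assay medium contained NanoLuc luciferase plus cell-permeant prosubstrate, added with HEK293 cells at 600 cells/well. After 5 h at 37 C/5% CO2 compounds were added; plates stayed at 37 C for 40 h with serial luminescence reads.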
Assay [13] can be described thus: A CellTox Green Cytotoxicity Assay to monitor cytotoxicity in HEK293 cells - 0 hour (AID 1224869). Further: nearly all actives have a fitted effect of over 50% in size. Further: potency means the concentration at half of the fitted maximal effect. On Cytotoxicity: on the % scale 0 is the no-effect control and ±100 the full control effect. Put shortly: (§1)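 Tox21 screen in HEK293: membrane-impermeant cyanine dye fluoresces on binding dead-cell DNA; compound pinned 5 h post-seeding, plates held at 37 C, signal read repeatedly through 40 h.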
Assay [14] is described as follows: qHTS RealTime-Glo MT Cell Viability Assay in HepG2 cells - 40 hour (AID 1224870). The method in brief: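 HepG2 cells (600/well) mixed with RealTime-Glo MT reagent, settled 5 h at 37 C/5% CO2 before compound addition. Nonlytic NanoLuc luminescence from viable-cell prosubstrate reduction read repeatedly during 40 h treatment at 37 C.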
The nature of assay [15]: qHTS assay to identify small molecule agonists of H2AX (AID 1224845; active means well fitted activation curve with a large enough effect in the signal ratio in the repeat runs, not every such curve was filed as active; the % refers to the signal ratio; further: on the % scale 0 is the no-effect control and ±100 the full control effect). Put shortly:
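Wild-type CHO-K1 cells, plated overnight, exposed 3hr at 37C to 15 concentrations (0.76% DMSO final). Lysed, then HTRF anti-pH2AX (S139) cryptate and anti-H2AX-d2 antibodies, 24 hr room temperature; 665/620 nm emission read.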

Assay [16] is described as follows: A CellTox Green Cytotoxicity Assay to monitor cytotoxicity in HEK293 cells - 40 hour (AID 1224871). Further: on the % scale 0 is the no-effect control and ±100 the full control effect; nearly all actives have a fitted effect of over 45% in size. The method in brief: as §1
Assay [17] is described as follows: qHTS assay to identify small molecule antagonists of the estrogen related receptor signaling pathway with the pleiotropic PPARgamma coactivator (PGC) from Tox21 10K library (AID 1224841; call rule not given here). Put shortly:
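Test chemicals dissolved in DMSO were applied to pre-incubated (6 h) PGC/ERR cells at 2,000 cells/well for an 18 h, 37 C treatment; reporter luminescence was then read using One-Glo.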

A short description of assay [18]: qHTS assay to identify small molecule agonists of the estrogen related receptor signaling pathway with the pleiotropic PPARgamma coactivator (PGC) from Tox21 10K library (AID 1224842). Further: potency means the concentration at half of the fitted maximal effect; nearly all actives have a fitted effect of over 15% in size. The method in brief:
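PGC/ERR reporter cell line, 2,000 cells per well, incubated 6 h at 37 C before 23 nL compound in DMSO was added. After 18 h at 37 C, One-Glo luminescence read following 30 min at room temperature.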

Assay [19] can be described thus: qHTS assay to identify small molecule antagonists of the estrogen related receptor (ERR) signaling pathway from Tox21 library (AID 1224848). The method in brief:
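Compounds dissolved in DMSO are pin-transferred onto ERR reporter cells (2,000 per well) that have settled for 6 h at 37 C. Plates then incubate 18 h at 37 C before ONE-Glo luciferase reagent and a luminescence read 30 min later.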

A short description of assay [20]: qHTS assay to identify small molecule agonists of the estrogen related receptor (ERR) signaling pathway from Tox21 library (AID 1224849; calls by dose curve; further: on the % scale 0 is the no-effect control and ±100 the full control effect; nearly all actives have a fitted effect of over 15% in size). The note with it: ERR reporter cell line, ONE-Glo luciferase, 18 h; at 42.5 µM (top of the series). Put shortly:
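Tox21 compounds tested for ERR agonism in an NTP reporter cell line: 18 h treatment at 37 C, then ONE-Glo luminescence.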

Nuclear receptor subfamily 1 group I member 3 (Homo sapiens), sequence (Q14994 whole entry, looked up): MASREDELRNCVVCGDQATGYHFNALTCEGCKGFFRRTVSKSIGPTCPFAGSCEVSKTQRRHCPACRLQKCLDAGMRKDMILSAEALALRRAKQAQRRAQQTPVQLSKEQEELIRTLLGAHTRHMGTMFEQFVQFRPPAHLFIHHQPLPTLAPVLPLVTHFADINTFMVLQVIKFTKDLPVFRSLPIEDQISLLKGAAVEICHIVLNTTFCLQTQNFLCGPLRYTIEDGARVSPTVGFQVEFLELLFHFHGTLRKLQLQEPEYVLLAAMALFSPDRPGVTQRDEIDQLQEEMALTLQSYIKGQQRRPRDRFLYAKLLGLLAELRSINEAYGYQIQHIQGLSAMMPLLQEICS
Luciferin 4-monooxygenase (Photinus pyralis), sequence (P08659 whole entry, looked up): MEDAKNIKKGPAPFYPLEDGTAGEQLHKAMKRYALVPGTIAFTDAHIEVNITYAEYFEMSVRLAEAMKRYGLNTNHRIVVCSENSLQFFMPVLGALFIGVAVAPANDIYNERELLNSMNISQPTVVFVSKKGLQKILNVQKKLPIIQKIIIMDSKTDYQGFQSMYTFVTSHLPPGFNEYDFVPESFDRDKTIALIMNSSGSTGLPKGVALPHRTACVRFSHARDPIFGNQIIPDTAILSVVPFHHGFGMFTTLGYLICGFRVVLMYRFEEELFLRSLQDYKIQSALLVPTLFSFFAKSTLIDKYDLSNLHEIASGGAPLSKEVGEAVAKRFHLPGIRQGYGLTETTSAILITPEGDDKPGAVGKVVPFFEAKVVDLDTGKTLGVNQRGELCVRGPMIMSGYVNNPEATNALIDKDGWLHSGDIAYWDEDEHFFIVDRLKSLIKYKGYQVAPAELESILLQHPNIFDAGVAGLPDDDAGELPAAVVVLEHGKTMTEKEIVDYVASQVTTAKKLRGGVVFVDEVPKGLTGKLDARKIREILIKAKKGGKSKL
Thyrotropin receptor (Homo sapiens), sequence (P16473 whole entry, looked up): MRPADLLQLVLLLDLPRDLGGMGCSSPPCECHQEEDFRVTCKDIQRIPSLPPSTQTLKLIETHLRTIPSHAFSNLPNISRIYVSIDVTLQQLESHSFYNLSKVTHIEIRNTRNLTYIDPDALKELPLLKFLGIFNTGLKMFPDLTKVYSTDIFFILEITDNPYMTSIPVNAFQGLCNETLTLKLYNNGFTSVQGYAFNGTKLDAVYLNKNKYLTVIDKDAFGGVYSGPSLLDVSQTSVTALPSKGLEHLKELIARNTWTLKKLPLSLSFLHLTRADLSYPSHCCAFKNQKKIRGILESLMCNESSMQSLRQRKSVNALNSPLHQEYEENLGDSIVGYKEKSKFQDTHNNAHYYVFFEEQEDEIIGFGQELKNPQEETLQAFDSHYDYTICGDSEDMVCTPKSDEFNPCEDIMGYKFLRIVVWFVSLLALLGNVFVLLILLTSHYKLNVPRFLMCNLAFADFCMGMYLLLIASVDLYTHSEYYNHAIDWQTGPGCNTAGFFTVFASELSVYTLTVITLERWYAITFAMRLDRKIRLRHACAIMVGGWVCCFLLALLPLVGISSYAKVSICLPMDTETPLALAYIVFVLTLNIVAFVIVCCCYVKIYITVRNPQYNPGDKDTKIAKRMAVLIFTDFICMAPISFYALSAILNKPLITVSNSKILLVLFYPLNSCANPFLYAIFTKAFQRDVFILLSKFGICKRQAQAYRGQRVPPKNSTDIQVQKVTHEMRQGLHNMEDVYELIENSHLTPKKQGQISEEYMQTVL

Regarding `OC1CCCCCCCCCCC1`, the Potency result in assay [1], in assay [2], in assay [3], in assay [4], in assay [5] and in assay [6] was “inactive” each time. The Potency entry in [7], in assay [8], in assay [9], in assay [10], in assay [11] and in assay [12] was “inactive” each time. The Potency result in [14] was “inactive”. In assay [13], the Potency result was “inactive and 43.6 µM (active)”.

In the case of `CC(=O)c1ccccn1`, the Potency result in [1], in [2], in assay [3], in assay [4], in [5] and in [6] was “inactive” throughout. Further, the Potency entry in assay [7], in [8], in [9], in [11], in [12] and in assay [13] was “inactive” in each case. The Potency entry in assay [16] is “inactive”. For the same compound, the outcome in assay [15] was inactive.

Regarding `CC(C)(C)NC(=O)[C@H]1CC[C@H]2[C@@H]3CC[C@H]4NC(=O)C=C[C@]4(C)[C@H]3CC[C@]12C`, the Potency result in assay [1], in assay [2], in assay [3], in assay [4], in assay [5] and in [6] was “inactive” in each case. For the same compound, the Potency result in assay [8], in assay [10], in assay [11], in assay [12], in assay [13] and in assay [16] was “inactive” in each case.

Regarding `CC(C)OC(=O)C(C)(C)Oc1ccc(C(=O)c2ccc(Cl)cc2)cc1`, the Potency was 34.7 µM (active) in assay [1]; 54.5 µM (active) and 26.6 µM (active) in [5]; 50.5 µM (active) in assay [10]; 21.9 µM (active) and 10.7 µM (active) in assay [12]. The Potency result in assay [2], in assay [3], in [4], in [6], in assay [7] and in assay [8] was “inactive” throughout. The Potency result in assay [11] and in [16] was “inactive” each time.

With `CCCc1c(OCCCCc2nn[nH]n2)ccc(C(C)=O)c1O`, the Potency result in [1], in assay [2], in assay [3], in [4], in [5] and in assay [6] was “inactive” each time. Also, the Potency result in assay [7], in assay [8], in [11], in [12] and in assay [14] was “inactive” throughout.

Consider `CC(=O)Oc1ccccc1C(=O)Nc1ncc([N+](=O)[O-])s1`, for which the Potency in assay [1] was 1.29 µM (active) and 3.09 µM (active); in [2], 19.7 µM (active) and 21.1 µM (active); in [3], 24.8 µM (active) and 23.7 µM (active); in assay [5] it was 556 nM (active) and 473 nM (active); in [6], 15.7 µM (active) and 23.7 µM (active); in [10], 9.16 µM (active) and 24.7 µM (active). Besides, the Potency entry in assay [4], in assay [7], in [8], in [11], in assay [13] and in assay [14] was “inactive” each time. In [16], the Potency entry is “inactive”. For the same compound, in [15], the result was inactive.

For the compound `COc1cccc2c1C(=O)c1c(O)c3c(c(O)c1C2=O)C[C@@](O)(C(=O)CO)C[C@@H]3O[C@H]1C[C@H](N)[C@H](O)[C@H](C)O1`, the Potency in [1] was 15.5 µM (active); in assay [2], 6.85 µM (active) and 6.68 µM (active); in assay [3], 2.17 µM (active) and 5.96 µM (active); in assay [4], 137 nM (active) and 1.06 µM (active); in assay [18] it was 216 nM (active) and 596 nM (active); in assay [8], 5.49 µM (active) and 10.7 µM (active). Besides, the Potency entry is “inactive and 1.69 µM (active)” in [11]; 123 nM (active) and 213 nM (active) in assay [12]. The Potency result in assay [5], in assay [17], in [7], in assay [10], in [19] and in [13] was “inactive” throughout. The Potency result in [16] was “inactive”. In addition, in assay [20], the activity change, positive = activation was -2.08% (inactive) and 0.0204% (inactive).
